Measured values as given in PubChem BioAssay.
The source made the active and inactive calls.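 The calls were made as follows, unless noted: active = visually confirmed hit in the image check and inhibition above 20%; inconclusive = visually confirmed hit but inhibition not above 20%; inactive = no visual hit in the image check.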

Experiments:
[1] = inhibitors of TNFa-induced NFkB p65 translocation, primary screen, imaging, HUVEC, MLSMR starter and 10KST1 sets (AID 438;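 active = inhibition above 20% together with a positive visual image hit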;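 also: compound added about 3h40 before a 20 min TNFalpha stimulation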;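 as to inhibition: signal is the nuclear over cytoplasmic p65 intensity ratio per well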); details: HUVEC TNFa-induced p65 nuclear translocation; cell count: measured here: nuclei count (cytotoxicity indicator), at 2.08 µM; inhibition: at 2 µM, stronger effect = higher value, 0% TNFa-plus-vehicle, 100% no-TNFa wells
[2] = inhibitors of mutant huntingtin aggregation, primary screen, imaging, exon1htt(103Q)mCFP cells, high-content imaging (AID 483;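 active = visual image review flags a hit and inhibition of aggregation exceeds 20%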;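 also: compound exposure lasted 3 days before fixation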;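 as to nuclei count: percent of the per-plate median nuclei count of sample wells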); details: exon1htt(103Q)mCFP cell line, aggregate imaging, at 2 µM; inhibition of aggregation: stronger effect = higher value; nuclei count: measured here: cell count, toxicity
[3] = inhibitors of E-selectin induction by TNFa, primary screen, imaging, HUVEC, immunofluorescence, MLSMR starter and 10KST1 sets (AID 487); details: HUVEC TNFalpha-induced E-selectin immunofluorescence imaging, at 2 µM; inhibition: stronger effect = higher value; nuclei count: measured here: cell number, toxicity;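 as to inhibition: signal is fraction of cell area covered by stained E-selectin grains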;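 as to nuclei count: 100% = median nuclei count of all wells on the same plate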
[4] = target: Voltage-gated potassium channel subunit beta-2 (Rattus norvegicus) (UniProt P62483); assay: KvBeta enzyme negative modulators, primary screen, biochemical, NADPH fluorescence (AID 622;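 active = fluorescence slope higher than the sample average by over 3 SD, cut at about -0.22 in these data, passing the limit was not always enough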;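 also: slope of raw intensity against log time taken from 70 to 1610 s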); details: recombinant KvBeta, 4-cyanobenzaldehyde reduction, at 10 µM, stronger effect = higher value
[5] = target: Voltage-gated potassium channel subunit beta-2 (Rattus norvegicus) (UniProt P62483); assay: KvBeta positive modulators, primary screen, biochemical, NADPH fluorescence (AID 623;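 active = NADPH fluorescence slope more negative than the mean of all samples by about 3 SD, 99.7% confidence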;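 also: fluorescence intensity change per second fitted from 20 to 320 s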); details: Recombinant KvBeta, NADPH fluorescence decrease slope, 10 min; at 10 µM; stronger effect = lower value
[6] = target: Alpha-2C adrenergic receptor (Homo sapiens) (UniProt P18825); assay: modulators of alpha2C/GIRK thallium flux, primary screen, cell-based, HEK293 alpha2C/GIRK1/2 (AID 624;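 active = fluorescence slope after compound addition differing from the mean of all screened samples at 99.7% confidence, in either direction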;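 also: slope of fluorescence ratio to pre-addition baseline per second over 15 to 24 s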); details: thallium flux BTC fluorescence, at 10 µM, actives lie on both sides
[7] = inhibitors of Sendai virus-induced IRF3 signaling, primary screen, TLR/RLR signaling modifier project, cell-based, Sendai virus stimulus, luciferase, 10K MLSCN set (AID 602276;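 active = inhibition at or above 50% at 10 µM; inactive = inhibition below 50%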;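 also: firefly luciferase from ISG56 promoter only with Renilla not read in this screen; 0% = Sendai virus plus DMSO and 100% = medium plus DMSO without virus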); details: HEK293 RL24 IRF3 luciferase reporter, at 10 µM, stronger effect = higher value
[8] = inhibitors of poly I:C-induced TLR3 signaling, primary screen, cell-based, poly I:C stimulus, luciferase, 10K MLSCN set (AID 602277;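 active = inhibition of the reporter signal at or above 50%; inactive = inhibition below 50%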); details: HEK293-TLR3 RL24 IRF3 luciferase reporter, at 10 µM, stronger effect = higher value

Chain of Voltage-gated potassium channel subunit beta-2 (Rattus norvegicus) (P62483 whole entry, looked up): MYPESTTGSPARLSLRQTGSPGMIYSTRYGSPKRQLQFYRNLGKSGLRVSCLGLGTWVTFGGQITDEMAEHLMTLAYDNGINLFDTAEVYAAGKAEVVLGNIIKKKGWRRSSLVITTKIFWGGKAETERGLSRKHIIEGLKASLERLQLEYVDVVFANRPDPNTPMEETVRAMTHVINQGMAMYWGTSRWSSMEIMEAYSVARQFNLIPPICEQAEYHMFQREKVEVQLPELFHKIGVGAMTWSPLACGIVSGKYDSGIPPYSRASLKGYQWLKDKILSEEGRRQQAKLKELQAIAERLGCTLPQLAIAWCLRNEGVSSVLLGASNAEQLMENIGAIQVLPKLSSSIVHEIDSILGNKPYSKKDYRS
Chain of Alpha-2C adrenergic receptor (Homo sapiens) (P18825 whole entry, looked up): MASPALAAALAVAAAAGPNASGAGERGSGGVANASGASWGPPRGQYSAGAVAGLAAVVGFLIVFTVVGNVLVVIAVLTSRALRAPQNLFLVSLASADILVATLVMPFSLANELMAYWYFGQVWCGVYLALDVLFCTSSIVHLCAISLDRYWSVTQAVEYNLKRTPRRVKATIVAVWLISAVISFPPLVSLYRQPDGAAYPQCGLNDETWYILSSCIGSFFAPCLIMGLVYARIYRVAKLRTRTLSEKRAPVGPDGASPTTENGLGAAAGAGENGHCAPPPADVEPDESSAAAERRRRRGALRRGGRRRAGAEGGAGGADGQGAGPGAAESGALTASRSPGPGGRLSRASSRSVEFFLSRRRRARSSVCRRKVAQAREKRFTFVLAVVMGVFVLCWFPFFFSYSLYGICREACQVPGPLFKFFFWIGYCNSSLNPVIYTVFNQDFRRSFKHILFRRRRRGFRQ

SMILES: CCOC(=O)Cn1nnc(-c2ccc(SC)cc2)n1
- cell count [1]: 729
- inhibition [1]: -6.9% (inactive)
- inhibition of aggregation [2]: -11.1% (inactive)
- nuclei count [2]: 102%
- inhibition [3]: -69.2% (inactive)
- nuclei count [3]: 116%
- fluorescence slope [4]: -0.329 (inactive)
- NADPH fluorescence slope [5]: -6.5e-05 (inactive)
- slope [6]: 0.00483 (inactive)
- inhibition [7]: 11.7% (inactive)
- inhibition [8]: 16.7% (inactive)

SMILES: CCOc1cc(C(=O)Nc2ccon2)cc(OCC)c1OCC
- cell count [1]: 795
- inhibition [1]: 0.3% (inactive)
- inhibition of aggregation [2]: -40.4% (inactive)
- nuclei count [2]: 104%
- inhibition [3]: -35.9% (inactive)
- nuclei count [3]: 108%
- fluorescence slope [4]: -0.387 (inactive)
- NADPH fluorescence slope [5]: 1.3e-05 (inactive)
- slope [6]: 0.00341 (inactive)
- inhibition [7]: 17.9% (inactive)
- inhibition [8]: 15.6% (inactive)

SMILES: CCOC(=O)C(C(=O)OCC)C(C)C#CCN1CCCCC1 (centres undefined)
- cell count [1]: 325
- inhibition [1]: -1.3% (inactive)
- inhibition of aggregation [2]: -11.4% (inactive)
- nuclei count [2]: 99.7%
- inhibition [3]: -79.7% (inactive)
- nuclei count [3]: 113%
- fluorescence slope [4]: -0.322 (inactive)
- NADPH fluorescence slope [5]: -5.7e-05 (inactive)
- slope [6]: 0.00551 (inactive)
- inhibition [7]: 16.5% (inactive)
- inhibition [8]: 26.6% (inactive)

SMILES: COc1ccc(-c2nnc(-c3ccc(N)cc3)o2)cc1
- cell count [1]: 332
- inhibition [1]: 5.5% (inactive)
- inhibition of aggregation [2]: 9.6% (inactive)
- nuclei count [2]: 111%
- inhibition [3]: -145% (inactive)
- nuclei count [3]: 124%
- fluorescence slope [4]: -0.0553 (active)
- NADPH fluorescence slope [5]: -2.2e-05 (inactive)
- slope [6]: 0.00409 (inactive)
- inhibition [7]: -34.1% (inactive)
- inhibition [8]: -82.2% (inactive)

SMILES: CNC(=O)C1C2C=CC3(O2)C1C(=O)N(C1CC1)C3C(=O)NCc1ccc(OC)cc1 (centres undefined)
- cell count [1]: 199
- inhibition [1]: 11.8% (inactive)
- inhibition of aggregation [2]: -5.5% (inactive)
- nuclei count [2]: 102%
- inhibition [3]: 41.6% (inactive)
- nuclei count [3]: 98.4%
- fluorescence slope [4]: -0.533 (inactive)
- NADPH fluorescence slope [5]: -3.2e-05 (inactive)
- slope [6]: 0.00639 (inactive)
- inhibition [7]: 14.1% (inactive)
- inhibition [8]: 20.2% (inactive)

SMILES: CCOc1cc(C(=O)N(C)Cc2cc3ccccc3[nH]c2=O)cc(OCC)c1OCC
- cell count [1]: 376
- inhibition [1]: 0.6% (inactive)
- inhibition of aggregation [2]: 22.5% (inactive)
- nuclei count [2]: 87.4%
- inhibition [3]: -205% (inactive)
- nuclei count [3]: 196%
- fluorescence slope [4]: -0.325 (inactive)
- NADPH fluorescence slope [5]: -5e-05 (inactive)
- slope [6]: 0.00465 (inactive)
- inhibition [7]: 11.9% (inactive)
- inhibition [8]: 18.9% (inactive)

SMILES: Cc1ncc(CSc2nc3ccccc3[nH]2)c(N)n1
- cell count [1]: 920
- inhibition [1]: 11.9% (inactive)
- inhibition of aggregation [2]: -17.1% (inactive)
- nuclei count [2]: 115%
- inhibition [3]: -37.5% (inactive)
- nuclei count [3]: 109%
- fluorescence slope [4]: -0.606 (inactive)
- NADPH fluorescence slope [5]: -9.7e-06 (inactive)
- slope [6]: 0.00699 (inactive)
- inhibition [7]: 4.12% (inactive)
- inhibition [8]: -10.7% (inactive)

SMILES: Cc1cccc(-n2nc3c(c2NC(=O)CCC2CCCCC2)CS(=O)C3)c1C (centres undefined)
- cell count [1]: 637
- inhibition [1]: -8.7% (inactive)
- inhibition of aggregation [2]: -46.2% (inactive)
- nuclei count [2]: 80%
- inhibition [3]: -27.4% (inactive)
- nuclei count [3]: 110%
- fluorescence slope [4]: -0.427 (inactive)
- NADPH fluorescence slope [5]: -2.6e-06 (inactive)
- slope [6]: 0.00515 (inactive)
- inhibition [7]: 10.6% (inactive)
- inhibition [8]: 37.7% (inactive)

SMILES: COc1ccccc1NC(=O)Cn1nnc(-c2ccccc2NC(=O)c2ccco2)n1
- cell count [1]: 317
- inhibition [1]: 6.2% (inactive)
- inhibition of aggregation [2]: -19% (inactive)
- nuclei count [2]: 86.5%
- inhibition [3]: -29.7% (inactive)
- nuclei count [3]: 117%
- fluorescence slope [4]: -0.408 (inactive)
- NADPH fluorescence slope [5]: -1.3e-05 (inactive)
- slope [6]: 0.00705 (inactive)
- inhibition [7]: 16.8% (inactive)
- inhibition [8]: 37.7% (inactive)

SMILES: CN(c1ccccc1)S(=O)(=O)c1ccc(C(=O)OCC(=O)NCc2ccco2)cc1
- cell count [1]: 608
- inhibition [1]: 11.6% (inactive)
- inhibition of aggregation [2]: 14.7% (inactive)
- nuclei count [2]: 112%
- inhibition [3]: -37.2% (inactive)
- nuclei count [3]: 99.7%
- fluorescence slope [4]: -0.588 (inactive)
- NADPH fluorescence slope [5]: 2e-05 (inactive)
- slope [6]: 0.00551 (inactive)
- inhibition [7]: -14.7% (inactive)
- inhibition [8]: 0.385% (inactive)

SMILES: O=C(c1cc2cc(Cl)cc(Cl)c2oc1=O)N1CCOCC1
- cell count [1]: 275
- inhibition [1]: 13.1% (inactive)
- inhibition of aggregation [2]: -12% (inactive)
- nuclei count [2]: 87.4%
- inhibition [3]: -63.2% (inactive)
- nuclei count [3]: 110%
- fluorescence slope [4]: -0.48 (inactive)
- NADPH fluorescence slope [5]: -6.7e-05 (inactive)
- slope [6]: 0.0058 (inactive)
- inhibition [7]: 26.9% (inactive)
- inhibition [8]: 30.3% (inactive)

SMILES: Cc1ccc(/C=c2\sc3nc(-c4ccccc4Br)nn3c2=O)o1
- cell count [1]: 277
- inhibition [1]: -5% (inactive)
- inhibition of aggregation [2]: 39.3% (active)
- nuclei count [2]: 92.3%
- inhibition [3]: -9.5% (inactive)
- nuclei count [3]: 94.1%
- fluorescence slope [4]: -0.577 (inactive)
- NADPH fluorescence slope [5]: -5.1e-05 (inactive)
- slope [6]: 0.00296 (inactive)
- inhibition [7]: 12.3% (inactive)
- inhibition [8]: 18.9% (inactive)

SMILES: C=CCn1c(SCC(=O)Nc2cccc(OC)c2)nnc1-c1cccnc1
- cell count [1]: 619
- inhibition [1]: -4.8% (inactive)
- inhibition of aggregation [2]: 0.3% (inactive)
- nuclei count [2]: 118%
- inhibition [3]: -52.7% (inactive)
- nuclei count [3]: 104%
- fluorescence slope [4]: -0.527 (inactive)
- NADPH fluorescence slope [5]: -9.5e-06 (inactive)
- slope [6]: 0.00671 (inactive)
- inhibition [7]: 10.5% (inactive)
- inhibition [8]: 16.9% (inactive)

SMILES: O=S(=O)(c1ccccc1)c1nc(-c2cccs2)oc1NCC1CCCO1 (centres undefined)
- cell count [1]: 566
- inhibition [1]: -1.8% (inactive)
- inhibition of aggregation [2]: 11.4% (inactive)
- nuclei count [2]: 108%
- inhibition [3]: -17.9% (inactive)
- nuclei count [3]: 104%
- fluorescence slope [4]: -0.538 (inactive)
- NADPH fluorescence slope [5]: 5.1e-06 (inactive)
- slope [6]: 0.00406 (inactive)
- inhibition [7]: -17.6% (inactive)
- inhibition [8]: -20.5% (inactive)
